Screening data (PubChem BioAssay)
Most compounds without a hit are left out; they make up all but 6.7% or so of the library.
T cruzi growth-1: blocks T. cruzi growth in NIH3T3 culture; T. cruzi beta-gal in NIH3T3, GalScreen luminescence, 90 h; inhibition, % at 8.34 µM; hit rate 5.9% among 77,000;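 active = mean inhibition above about 93%, with at least 55% of replicates each passing it, limit read from the data, passing the limit was not always enough; inconclusive = only one of those two conditions holds; inactive = neither condition holds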
Pf Dd2 growth: blocks growth of Plasmodium falciparum Dd2 parasites; P. falciparum Dd2 growth, SYBR Green, 72 h; stronger effect = lower value; hit rate 2.3% among 94,000; activity change, % at 10 µM; in the data active = activity change below about -80%; inconclusive = no clear call, values can overlap the other calls
C diff growth: blocks growth of Clostridium difficile | Clostridium difficile clinical isolate growth, OD600, 24 h; stronger effect = lower value | growth activity, negative = inhibition, % at 16 µg/mL (by protocol) | hit rate 0.25% among 86,000 | AID 1259249;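 active = mean growth activity at or below -80% and every replicate also at or below -80%; inconclusive = mean at or below -80% but some replicate above -80%; inactive = mean growth activity above -80%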;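 note: 0% = DMSO wells and -100% = levofloxacin 16 µg/mL wells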
T cruzi growth-2: Trypanosoma cruzi proliferation inhibition | shares compounds with T cruzi growth-1 | inhibition, % at 8.35 µM | hit rate 72% among 5,600 | T. cruzi beta-gal in NIH3T3, GalScreen luminescence, 90 h;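 active = mean replicate inhibition above about 95% and at least 55% of replicates individually reaching it, limit read from the data; inconclusive = only one of the two criteria is met; inactive = neither criterion is met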
T cruzi growth-3: blocks T. cruzi growth in NIH3T3 host cells | shares compounds with T cruzi growth-1 | T. cruzi beta-gal in NIH3T3, GalScreen luminescence, 90 h | inhibition, % at 2.09 µM | hit rate 21% among 5,600;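 active = mean inhibition above about 95%, with at least 55% of replicates also reaching it, limit read from the data; inconclusive = meets just one of the two conditions; inactive = meets neither condition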;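 note: plate controls were neutral control median for no effect and positive control median for full effect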
3T3 cytotox: cytotoxicity in mouse NIH/3T3 fibroblasts; hit rate 14% among 5,600; AID 651742; NIH/3T3 viability, CellTiter-Glo ATP luminescence, 90 h; cytotoxicity (signal decrease), % at 8.35 µM; shares compounds with T cruzi growth-1;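 active = mean signal decrease across replicates above about 35% based on untreated-well scatter, with enough replicates individually passing, limit read from the data; inconclusive = no rule stated though some were filed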;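 note: 0% = median of neutral control wells and 100% = median of positive control wells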
3T3 cytotox 2: NIH/3T3 (mouse) viability loss | inhibition, % at 24.9 µM | hit rate 56% among 5,600 | shares compounds with T cruzi growth-1 | NIH/3T3 viability, CellTiter-Glo ATP luminescence, 90 h | AID 651744;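 active = mean loss of cell viability signal at or above a set limit, and enough replicates individually reaching it; inconclusive = meets only the mean limit or only the replicate share; inactive = meets neither condition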;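 note: 0% = median of neutral control wells and 100% = median of positive control wells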
Active calls of the source: *; u = inconclusive; x = not tested or not shown; ! = not active in a repeat.

SMILES | T cruzi growth-1 | Pf Dd2 growth | C diff growth | T cruzi growth-2 | T cruzi growth-3 | 3T3 cytotox | 3T3 cytotox 2
C[C@H](CO)N1C[C@H](C)[C@@H](CN(C)C(=O)C2CCCCC2)OCCCC[C@H](C)Oc2ccc(NC(=O)Nc3cccc4ccccc34)cc2C1=O | 119* | -6 | 0 | 88 | 49 | -12 | u
O=C(Nc1cc(F)ccc1F)N1CCCCN2[C@H](CO)[C@@H](c3ccc(-c4ccncc4)cc3)[C@@H]2C1 | 88 | -16 | 13 | x | x | x | x
Cn1cnc(S(=O)(=O)N2CCCCN3[C@H](C2)[C@H](c2ccc(-c4ccccc4)cc2)[C@@H]3CO)c1 | 103* | 6 | -3 | 6 | 11 | -12 | -16
COc1ccc2c3c([nH]c2c1)[C@H](CO)N(Cc1ccncc1)CC31CCN(C(=O)c2cccnc2)CC1 | x | -11 | 9 | x | x | x | x
O=C(Nc1ccccc1F)N1CCCCN2[C@H](CO)[C@@H](c3ccc(/C=C/c4ccccc4)cc3)[C@H]2C1 | 104* | -33 | 13 | 97* | 61 | 59* | 105*
C[C@@H]1CCCCO[C@H](CN(C)S(=O)(=O)c2ccc(Cl)cc2)[C@H](C)CN([C@@H](C)CO)C(=O)c2cc(NC(=O)Nc3cccc4ccccc34)ccc2O1 | 101* | -80 | 1 | 109* | 104* | 2 | 11
CCCC#Cc1ccc2c(c1)O[C@H](CN(C)C(=O)C1CC1)[C@@H](C)CN([C@H](C)CO)S2(=O)=O | 72 | -27 | 3 | x | x | x | x
COc1ccc(S(=O)(=O)N(C)C[C@H]2OCCCC[C@H](C)Oc3ccc(NS(=O)(=O)c4cccs4)cc3C(=O)N([C@H](C)CO)C[C@@H]2C)cc1 | -1 | -48 | -4 | x | x | x | x
Cc1noc(C)c1S(=O)(=O)N(C)C[C@@H]1OCCCC[C@H](C)Oc2ccc(NC(=O)Nc3cccc4ccccc34)cc2C(=O)N([C@H](C)CO)C[C@H]1C | 83 | -79 | -3 | x | x | x | x
C[C@@H]1CN([C@@H](C)CO)S(=O)(=O)c2ccc(C3=CCCCC3)cc2O[C@H]1CN(C)C(=O)Cc1ccncc1 | 81 | -72 | -2 | x | x | x | x
C/C=C/c1cnc2c(c1)C(=O)N([C@H](C)CO)C[C@H](C)[C@H](CN(C)C(=O)Cc1ccccc1)O2 | -21 | 53 | 2 | x | x | x | x
CN(C)CC(=O)Nc1ccc2c(c1)[C@@H]1C[C@H](CC(=O)N3CCCCC3)O[C@H](CO)[C@@H]1O2 | -76 | 36 | 0 | x | x | x | x
Cc1noc(C)c1NC(=O)N[C@@H]1C=C[C@@H](CC(=O)NCc2ccc(Cl)c(Cl)c2)O[C@H]1CO | -30 | 9 | 2 | x | x | x | x
C/C=C/c1ccc([C@H]2[C@@H](CO)N(S(=O)(=O)c3cccc(F)c3)[C@H]2C#N)cc1 | 111* | -13 | -6 | 91 | 93 | -8 | 26
CO[C@H]1CN(C)C(=O)c2ccc(NC(=O)C3CC3)cc2OC[C@H](C)N(CC2CCOCC2)C[C@@H]1C | x | -9 | -2 | x | x | x | x
C[C@H]1CN([C@@H](C)CO)S(=O)(=O)c2ccc(C3=CCCCC3)cc2O[C@@H]1CN(C)Cc1ccncc1 | 121* | -62 | 12 | 96* | 97* | 53* | 102*
COc1ccc(S(=O)(=O)N(C)C[C@@H]2OCc3ccccc3-c3c(n(C)c4ccccc34)C(=O)N([C@@H](C)CO)C[C@@H]2C)cc1 | u | -87* | x | 100* | 67 | -17 | 24*
C[C@@H]1CCCCO[C@@H](CN(C)S(=O)(=O)c2ccccc2)[C@H](C)CN([C@H](C)CO)C(=O)c2cc(NC(=O)Nc3ccc(C(F)(F)F)cc3)ccc2O1 | 86 | -76 | 4 | x | x | x | x
CC(C)NC(=O)N(C)C[C@@H]1Oc2cc(-c3ccncc3)ccc2S(=O)(=O)N([C@@H](C)CO)C[C@H]1C | 111* | 0 | -3 | 83 | 84 | 10 | 16
COc1ccc(NC(=O)N(C)C[C@H]2OCCCC[C@H](C)Oc3ccc(N(C)C)cc3C(=O)N([C@H](C)CO)C[C@@H]2C)cc1 | 100* | -33 | 0 | 60 | 7 | 4 | -8
O=C(CCN1CCCCC1)NCC[C@H]1CC[C@@H](NC(=O)C2CCCC2)[C@@H](CO)O1 | 4 | 8 | -6 | x | x | x | x
COc1ccc(CN(C)C[C@H]2OCCCC[C@H](C)Oc3ccc(NC(=O)Nc4ccc(OC)cc4)cc3C(=O)N([C@@H](C)CO)C[C@@H]2C)cc1 | 110* | 30 | x | 112* | 63 | 15 | 104*
Cc1noc(C)c1NC(=O)Nc1ccc2c(c1)C(=O)N(C)[C@@H]1CC[C@H](CC(=O)N[C@H]3CCN(Cc4ccccc4)C3)O[C@H]1CO2 | 104* | 9 | 15 | u | 2 | 1 | -4
C[C@H](CO)N1C[C@H](C)[C@@H](CN(C)Cc2cccc(F)c2)Oc2cc(-c3ccccc3)ccc2S1(=O)=O | 107* | -67 | 13 | 92 | 88 | 43* | 101*
CC(C)CC#Cc1ccc2c(c1)O[C@@H](CN(C)C(=O)c1cccc(F)c1)[C@H](C)CN([C@@H](C)CO)S2(=O)=O | 124* | -59 | -4 | 103* | 110* | 62* | 105*
SMILES | T cruzi growth-1 | Pf Dd2 growth | C diff growth | T cruzi growth-2 | T cruzi growth-3 | 3T3 cytotox | 3T3 cytotox 2
COc1ccc(S(=O)(=O)N(C)C[C@@H]2Oc3ncc(-c4ccncc4)cc3C(=O)N([C@H](C)CO)C[C@H]2C)cc1 | 70 | -60 | 2 | x | x | x | x
Cn1cnc(S(=O)(=O)N2CC[C@@H]3[C@H]2c2cc(-c4cccc(F)c4)ccc2N[C@@H]3CO)c1 | u | 18 | -13 | 101* | 42 | 3 | 4
C[C@@H]1CN([C@@H](C)CO)S(=O)(=O)c2ccc(-c3cccc(F)c3)cc2O[C@@H]1CN(C)C | -6 | x | -4 | x | x | x | x
CN1CCN(C(=O)C[C@H]2C=C[C@H](NC(=O)Nc3ccccc3F)[C@@H](CO)O2)CC1 | 2 | 8 | x | x | x | x | x
C[C@H]1CN([C@@H](C)CO)C(=O)c2ccccc2-c2ccccc2CO[C@H]1CN(C)S(=O)(=O)c1ccccc1F | -8 | -18 | -2 | x | x | x | x
N#C[C@@H]1[C@@H](c2ccc(-c3cccc(F)c3)cc2)[C@@H](CO)N1S(=O)(=O)c1cccc(F)c1 | 99* | -11 | 5 | 99* | 61 | 39* | 66*
COc1ccc(CN(C)C[C@H]2Oc3c(NC(=O)c4nc5ccccc5s4)cccc3C(=O)N([C@H](C)CO)C[C@@H]2C)cc1 | u | -17 | -5 | 90 | 74 | 3 | 11
COc1ccc(S(=O)(=O)N[C@@H]2CC[C@H](CC(=O)O)O[C@H]2CO)cc1 | 59 | 5 | 0 | x | x | x | x
Cc1cccc(S(=O)(=O)N2C[C@@H]3N[C@H](C2)C3c2ccc(-c3cccc(C#N)c3)cc2)c1 (some centres undefined) | x | -58 | -5 | x | x | x | x
COc1ccc(CN(C)C[C@H]2OCCCC[C@H](C)Oc3ccc(NC(=O)C4CCCCC4)cc3C(=O)N([C@H](C)CO)C[C@@H]2C)cc1 | 74 | -41 | 3 | x | x | x | x
C[C@H](CO)N1C[C@H](C)[C@H](CN(C)C(=O)C2CCCCC2)OCCCC[C@H](C)Oc2ccc(NC(=O)Nc3ccc(C(F)(F)F)cc3)cc2C1=O | 100 | -24 | -1 | x | x | x | x
O=C(c1ccc2c(c1)OCO2)N1CCCCN2[C@H](CO)[C@H](c3ccc(-c4ccccc4)cc3)[C@H]2C1 | 61 | -5 | -2 | x | x | x | x
COc1ccc(C#Cc2ccc([C@H]3[C@H](CO)N4CCCCN(C(=O)Nc5ccccc5)C[C@@H]34)cc2)cc1 | 72 | -52 | 2 | x | x | x | x
